From PubChem
This is a sample that favours compounds with a hit; in the whole collection about 1.5% have one here.
Measles CPE – protection of cells from measles virus; protection (pct of control), % at 4 µM; hit rate 1.5% among 140,000; AID 841; Measles virus-infected cells, CPE protection, absorbance; in the data active means protection mostly above about 24%, no sharp cut-off; inactive means mostly below about 26%
F-actin modifier – modifiers of cytoskeleton assembly; HUVEC TNFa F-actin phalloidin imaging, high content; inhibition, % at 2 µM; hit rate 0.18% among 91,000;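 active means inhibition above the batch mean plus 3 SD and confirmed as a hit by visual image inspection, cut at about 30% in these data, passing the limit was not always enough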
Numbers stand for hits; i = inactive; nt = not tested or not shown.

SMILES	Measles CPE	F-actin modifier
CC1CC(NC(=O)N(C)C)N(C)C(=O)N1 (stereo unspecified)	i	nt
CCOc1ccc(N(CC(=O)N2CCN(c3ccccc3)CC2)S(=O)(=O)c2c(C)noc2C)cc1	i	i
CCOC(=O)c1ccc(Oc2c(C)oc3c(CN4CCN(C)CC4)c(O)ccc3c2=O)cc1	i	i
OC(c1ccccc1)(c1ccc(F)cc1)C(c1ccccc1)N1CCOCC1 (stereo unspecified)	i	i
Cc1ccc(C(=O)COC(=O)CCc2nc3ccccc3[nH]c2=O)cc1C	i	i
COc1ccc(NC(=O)CCN2CCC(C)CC2)cc1	i	i
O=C1Nc2ccccc2C1(c1ccccc1)c1ccccc1	52	i
CCOc1cc2c(cc1OCC)C(c1ccccc1)N(c1ccccc1)C(=O)C2 (stereo unspecified)	i	nt
CN(C)c1ccc(NC(=O)CN2CCC(N3CCCCC3)CC2)cc1	i	i
Cc1ccc(C(=O)NC(=S)Nc2ccc(S(=O)(=O)N3CCN(C)CC3)cc2)cc1	63	i
CC1CCN(c2nc3c(c(=O)[nH]c(=O)n3C)n2Cc2ccccc2)CC1	i	i
CCc1cccc2c(C(=O)COC(=O)c3ccc(O)cc3)c[nH]c12	i	nt
Cc1ccc(S(=O)(=O)N(C)CC(O)Cn2c3ccccc3c3ccccc32)cc1 (stereo unspecified)	39	i
Cn1c(=O)n(-c2ccccc2)c(=O)c2c3c(sc21)COC(C)(C)C3	18	nt
CC(=O)c1ccc(NS(=O)(=O)c2ccc(C)cc2)cc1	i	i
O=C1CC2CS(=O)(=O)CC2N1c1ccc(Cl)cc1Cl (stereo unspecified)	i	i
O=C(O)c1ccccc1O	43	nt
CCOC(=O)c1ccccc1NS(=O)(=O)c1ccccc1	i	i
CC1(C)CC(=O)C=C(N=CC2=C(O)CC(C)(C)CC2=O)C1	52	i
Cc1ccc(S(=O)(=O)Cc2ccc(C(=O)OCc3ccccc3)cc2)cc1	18	i
O=C(CNc1ccc2ccccc2c1)N/N=C/C=C/c1cccc([N+](=O)[O-])c1	i	nt
COc1ccc(N=Nc2nc3ccc(Br)cc3n2C)cc1	i	i
CCCN1C2=NCCCN2c2ccccc21	i	i
CN(C)c1ccc(NC(=O)CC(NCc2ccccn2)C(=O)O)cc1 (stereo unspecified)	i	nt
Clc1ccc(Oc2cnc3ccccc3n2)cc1	i	i
SMILES	Measles CPE	F-actin modifier
CCN1CCN(CCNC(=O)c2cn(Cc3ccccc3F)nn2)CC1	41.5	i
O=C(O)c1oc2ccccc2c1-n1cccc1	27.1	i
COC(=O)c1c(S(=O)(=O)NCc2ccccc2)sc(C(=O)O)c1C	i	i
O=C(NNC(=S)NCc1ccccc1)c1ccc2c(c1)OCO2	i	nt
COc1ccc(CCNC(=O)Cc2ccc(OCc3ccccc3)c(OC)c2[N+](=O)[O-])cc1OCc1ccccc1	i	i
Nc1ccccc1C(=O)NCc1ccc(Cl)cc1	i	nt
COC(=O)c1oc2ccc(Br)cc2c1-n1cccc1	i	i
O=C1CN=CN=CN1c1ccc(Cl)cc1Cl	45	nt
CN1C(c2ccc(F)cc2)=CS/C1=C(/C#N)c1nnc(N2CCOCC2)n1-c1ccccc1	i	nt
CCOC(=O)c1ccccc1NS(=O)(=O)c1ccccc1F	33	i
O=C(NC(=S)NCc1ccccc1)C1CCCCC1	i	i
Cc1cc(-n2c(C)cc(C(=S)N3CCOCC3)c2C)ccc1Br	i	nt
COc1nc(Oc2ccc(=O)[nH]n2)nc(N2CCOCC2)n1	44	i
COc1ccc(NS(=O)(=O)/C=C/c2ccccc2)cc1	i	nt
COc1ccc(CN2C(=O)c3ccccc3C2C(=O)NCc2cccnc2)c(OC)c1 (stereo unspecified)	33	i
CCNC(=O)COc1ccc(-c2ccccc2)cc1	62.1	i
C/C(O)=c1/ccc2cccc3nc(C)nc1c23	112.8	i
COC(=O)C(CCSC)NC(=O)C(NC(=O)C1CCC(C)CC1)C(C)C (stereo unspecified)	i	i
CC(C)(C)n1nc2c(c1NC(=O)c1ccc(Br)cc1)CS(=O)C2 (stereo unspecified)	i	i
CC(=O)Nc1ccc(S(=O)(=O)N(C)CC(=O)OCC(=O)Nc2cccnc2Cl)cc1	i	nt
CCOCCCNc1nc2ccccc2[nH]1	46	i
COc1ccc(/C=N/NC(=O)c2nn(-c3ccc(Cl)cc3)c(=O)c3c(N)scc23)cc1	i	i
CCCCC(=O)Nc1ccc(Br)cc1C(=O)O	55	i
Cc1ccc(CNC(=O)CCC(=O)c2cccs2)cc1	60	i
COCCCNC(=O)CN1CCN(Cc2ccc(Cl)cc2)C1=O	i	i
SMILES	Measles CPE	F-actin modifier
COc1ccc(N2C(=O)CC(NCc3ccc(F)cc3)C2=O)cc1 (stereo unspecified)	i	i
CCCCNC(=O)CCn1c(=O)c2ccccc2n(Cc2ccc(F)cc2)c1=O	i	nt
Cc1[nH]c(=S)sc1Cc1ccc(F)cc1	i	nt
CC(=O)/C(C#N)=C1\NC(=O)C(Cc2ccc(C)c(C)c2)S1 (stereo unspecified)	69	i
Cc1ccc(NC(=O)/C(=C/c2cccs2)NC(=O)c2ccco2)c(C)c1	i	nt
CC1(C)NC(=O)N(CCCCOc2cccc(C(F)(F)F)c2)C1=O	i	nt
O=C(c1scc2c1CCCC2)N1CCCCC1	36	i
COc1ccc(-n2c(CCc3ccccc3)nnc2SCC(=O)c2ccccc2)cc1	i	nt
O=C(/C=C/c1ccncc1)c1ccc(NC(=O)c2ccccc2F)cc1	i	nt
CCOC(=O)c1c(C)[nH]c(C(=O)OCCOc2ccccc2C)c1C	i	nt
CCOC(=O)c1c(/N=C/C2=C(O)CC(C)(C)CC2=O)sc(C)c1C	52.0	nt
O=c1c2cnn(-c3ccccc3)c2nc(-c2cccs2)n1-c1cccc(Cl)c1	i	nt
COc1nccnc1NS(=O)(=O)c1ccc(NC(=S)NC(=O)c2cccc(F)c2)cc1	i	nt
CCC1(C(=O)OC)NC(c2ccco2)C2C(=O)N(c3ccccc3)C(=O)C21 (stereo unspecified)	78.4	i
Oc1ccc(-c2n[nH]c(=S)n2-c2ccc3c(c2)OCCO3)c(O)c1	60	nt
COc1ccc2[nH]c(=O)c(CN(C(=O)c3ccncc3)C(C)C)cc2c1	nt	48
CCOC(=O)c1ccc(NC(=S)NC2CCCC2)cc1	44.0	nt
N#CC(C#N)=C(Nc1ccc(F)cc1)SCc1cccc(F)c1	i	nt
Cc1ccsc1C(=O)OC1CCOC1=O (stereo unspecified)	i	nt
CCOC(=O)c1c(NC(=O)Cc2cccs2)sc2c1CCCC2	i	i
COC(=O)/C=C1/S/C(=N/N=C/c2ccc(N(C)C)cc2)NC1=O	i	nt
Cn1c[n+](C)cc1-c1ccc(/C(N)=N/O)cc1	i	nt
CC1Nc2nc(N(C)C)[nH]c(=O)c2NC1C (stereo unspecified)	i	nt
CCC(=O)NC(=S)N1CCN(c2ccc([N+](=O)[O-])cc2Cl)CC1	29	i
